Test results taken from PubChem BioAssay AID1863 (Southern Research Specialized Biocontainment Screening …, 2009).
“And” between values parts separate entries of the source, which are not always exact repeats. Equal values may be shown once. Out of some 300,000 compounds screened, about 480 (0.16%) were called active.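 The calls were made as follows: active = inhibition over 29.93%, a cutoff 3 SD above the screen mean, later confirmed by dose response; inconclusive = inhibition over 29.93% but no dose response follow-up; inactive = inhibition at most 29.93% or unconfirmed.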 A selection follows. Results with a measured potency or affinity are listed apart.

Experiment: inhibitors of PhoP regulon expression, primary screen, Salmonella Typhimurium, GFP reporter (AID 1863);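 also: 0% = low Mg2+ inducing control and 100% = high Mg2+ repressing control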
Conditions: S. Typhimurium PhoP-regulated promoter GFP reporter, 4 h; at 50 µM; hits give high values

inhibition, inactive:
COc1ccc(C(=O)C2CCCN(C(=O)C3CCOCC3)C2)c(C)c1 (stereo not given) 4.46%
CCCCCc1ccc(OCCCC[n+]2ccc(C)cc2)c(CCCCC)c1 15.8%
CCCCCc1ccc(OCCCC[n+]2cccc(C)c2)c(CCCCC)c1 3.26%
CCCCCc1ccc(OCCCC[n+]2ccccc2)c(CCCCC)c1 3.64%
C[n+]1cn(Cc2cc(Cl)ccc2OC(F)F)c2ccccc21 -3.69%
O=C1CC(C(=O)Nc2ccccc2)N=C(N2CCCCC2)N1 (stereo not given) 0.85%
OCC[C@H]1C[C@@H](O)[C@H](O)[C@]2(CCCCO2)O1 -4.87%
O=C(Cn1cc(SCc2cccc(Cl)c2)c2ccccc21)N1CCOCC1 -8.83%
CC(C)c1ccc(C2NC(=S)NC3=C2C(=O)CCC3)cc1 (stereo not given) 1.24%
CCOC(=O)/C=c1\s/c(=C\c2ccc(C(F)(F)F)cc2)c(=O)n1CC(=O)NCc1ccco1 -2.01%
Cc1c(-n2cc(C(=O)O)c(=O)c3cc(F)c(N4CCCC(O)C4)c(F)c32)c(=O)n(-c2ccccc2)n1C (stereo not given) 2.04%
CCn1cc(C(=O)O)c(=O)c2cnc(N3CCN(C(=S)Nc4ccccc4C(F)(F)F)CC3)nc21 3.15%
S=C(NC1CC2CCC1C2)N1CCN(c2cccc(Cl)c2)CC1 (stereo not given) -2.31%
O=S(=O)(c1ccc(F)c(F)c1F)N1CCN(C(=S)NC2CC3CCC2C3)CC1 (stereo not given) -4.07%
CCOC(=O)c1cn(-c2nc(-c3ccc(Cl)cc3)cs2)c2c(F)c(N3CC(C)OC(C)C3)c(F)cc2c1=O (stereo not given) 10.3%
CCn1cc(C(=O)O)c(=O)c2cnc(N3CCN(C(=S)Nc4ccc(F)cc4)CC3)nc21 -3.34%
COC(=O)CC1C(=O)NCCN1C(=S)Nc1ccc(F)cc1 (stereo not given) 0.13%
Cn1c(SCC2CCCCC2)nnc1-c1ccncc1 7.51%
CC(NC(=O)c1cc2cc(F)ccc2[nH]1)c1ccccc1 (stereo not given) 5.36%
COc1ccc(Cl)cc1NC(=O)C/C(C)=N/NC(=O)COc1ccc(C)cc1 4.2%
Cc1ccc(C(=O)OC(C)C(=O)NC2CCCCC2C)cc1S(=O)(=O)N1CCOCC1 (stereo not given) -5.67%
CCCCC(=O)N1CCN(c2nc3ccc(OCC)cc3s2)CC1 10.3%
CN1CCc2c(sc(NC(=O)C3CCCN3S(=O)(=O)c3ccc(Cl)s3)c2C(N)=O)C1 (stereo not given) -7.52%
CCOc1ccc(N(CC(=O)NCCc2ccccc2)C(=O)c2csnn2)cc1 2.07%
Cc1ccc(-n2nc3ccc(N)cc3n2)cc1Cl 0.05%
O=C(O)COCC(=O)NCc1nc(-c2ccc(C(F)(F)F)cc2)no1 -3.89%
CC1c2ccsc2CCN1S(=O)(=O)c1ccccc1 (stereo not given) 5.29%
COc1cc2c(cc1OC)C(COc1ccc([N+](=O)[O-])cc1)NCC2 (stereo not given) 5.02%
CC1CCCN(C(=S)NCc2ccccc2)C1 (stereo not given) 4.83%
CC1CCN(c2c(NCC3CCC(C(=O)NCc4ccccc4)CC3)c(=O)c2=O)CC1 (stereo not given) -6.12%
Cc1ccc(CCNS(=O)(=O)c2cc(Br)cnc2N)cc1 1.18%
CC1CCCCC1NC(=O)C1CCN(C(=O)c2sccc2-n2cccc2)CC1 (stereo not given) 6.9%
COC(=O)COC(=O)c1ccc(O)cc1 -6.41%
Cc1ccc(-c2nc(CS(=O)(=O)CC(=O)N3CCc4ccccc4C3)c(C)o2)cc1 8.69%
COc1ccc(-c2n(CC(=O)OC3CC(C)CCC3C(C)C)c3ccccc3[n+]2C)cc1 (stereo not given) -3.97%
CC1CCC(C(C)C)C(OC(=O)Cn2c(-c3ccc(Br)cc3)[n+](C)c3ccccc32)C1 (stereo not given) 10% and 1.48%
CC1CCC(C(C)C)C(OC(=O)Cn2c(-c3ccccc3)[n+](C)c3ccccc32)C1 (stereo not given) -8.38% and 13.1%
Cc1cccc(OCc2n(CC(=O)OC3CC(C)CCC3C(C)C)c3ccccc3[n+]2C)c1 (stereo not given) 15.1%
CC1CCC(C(C)C)C(OC(=O)Cn2c(-c3ccc(F)cc3)[n+](C)c3ccccc32)C1 (stereo not given) 4.57%
Cc1ccccc1OCc1n(CC(=O)OC2CC(C)CCC2C(C)C)c2ccccc2[n+]1C (stereo not given) 6.3%
COc1cccc(N2CCN(C(=O)CN(C)S(=O)(=O)c3ccc4c(c3)c(=O)n(C)c(=O)n4C)CC2)c1 3.8%
CCN(CC)c1ccc(NC(=O)CCNC(=O)c2ccco2)cc1 17.8%
COc1ccc(CNC(=O)COC(=O)CCOc2ccc(C)cc2)cc1OC -1.68%
CN(Cc1cn(C)c2ccccc12)C(=S)Nc1cc(F)cc(F)c1 -1.37%
COc1ccc(CCN2CC(C(=O)NCCc3ccccc3)CC2=O)cc1OC (stereo not given) 6.87%
CCN1CCN(C(=O)c2cnn3c(C(F)F)cc(-c4ccc(C)cc4)nc23)CC1 7.14%
COc1ccc(S(=O)(=O)N2CC(C)N(C(=O)N(C)C)C2C)cc1 (stereo not given) -6.03%
COc1ccc(-n2cnnc2SCC(=O)Nc2ccccc2F)cc1 -6.73%
CCOc1ccccc1NC(=O)CSc1nnc(CNC(=O)c2c(F)cccc2Cl)o1 1.66%
COc1ccc(NC(=O)COc2ccc(/C=N/n3c(C)nnc3C)cc2OC)cc1 -10.3%
COC(=O)Nc1ccc(S(=O)(=O)N2CCCCCC2)cc1 -7.01%
Cc1ccc(C)c(N(CC(=O)NC(C)C)C(=O)CCC(=O)Nc2ccccn2)c1 -3.9%
CO/N=C(\C(=O)N[C@@H]1C(=O)N2C(C(=O)O)=C(COC(N)=O)CS[C@H]12)c1ccco1 4.28%
COCC1=C(C(=O)OC(C)OC(=O)OC(C)C)N2C(=O)[C@@H](NC(=O)/C(=N\OC)c3csc(N)n3)[C@H]2SC1 (stereo not given in full) -12.3%
O=S(=O)(N/N=C/c1ccc(N2CCOCC2)cc1)c1ccc(Br)cc1 -5.5%
Cc1nn2c(-c3ccccc3)ccnc2c1Br 0.66%
CCc1ccc(S(=O)(=O)/N=C2\C=CC(=O)c3ccccc32)cc1 3.04%
Cc1ccc(S(=O)(=O)/N=C2/C=C(C3C(=O)CC(C)(C)CC3=O)C(=O)c3ccccc32)cc1 8.77%
Cc1ccc(S(=O)(=O)/N=C2/C=C(Sc3ncn[nH]3)C(=O)c3ccccc32)c(C)c1 192%
CCc1ccc(S(=O)(=O)/N=C2\C=C(Nc3ccc(O)cc3)C(=O)c3ccccc32)cc1 15.4%
CCOC(=O)c1cn(Cc2ccccc2)c(C(=O)OC(C)(C)C)c1O 2.15%
CN(CC(=O)Nc1ccccc1Br)C(=O)c1ccc(COc2ccccc2)cc1 1.64%
O=C(O)c1cc2ccc3cccc4ccc(c1)c2c34 7.13%
Oc1cccc2cc3cccc(O)c3c(O)c12 5.42%
CC(=O)NC12CC3CC(C1)CC(C(=O)Nc1nccs1)(C3)C2 -6.86%
O=C(COc1ccc(Cl)cc1)Nc1ccc(C(=O)O)cc1NC(=O)COc1ccc(Cl)cc1 -0.41%
COc1cc(/C=C/C(=O)N(C)c2ccccc2C(=O)O)cc(OC)c1OC -9.48%
CC(C)Nc1cc(C(C)(C)C)nc2c(-c3ccccc3)cnn12 1.4%
CC(C)(C)c1cc(NCCCn2ccnc2)n2ncc(-c3ccccc3)c2n1 -5.57%
C[C@@H]1CN(Cc2nc(-c3cccs3)no2)C[C@H](C)O1 17.7%
COc1ccc(CC2NCCC3(O)CCCCC23)cc1 (stereo not given) -4.79%
CCOc1ccc(C(=O)Nc2ccc(C(=O)N3CCOCC3)cc2)c(OCC)c1 2.54%
CCCCC(CC)CNC(=O)C1CC=CCC1C(=O)O (stereo not given) -4.78%
Cc1cc2oc(C(=O)Nc3ccc(S(N)(=O)=O)cc3)c(C)c2cc1Cl 0.34%
COC(=O)c1ccc(Nc2c([N+](=O)[O-])ccc3nonc23)cc1 -2.08%
Cc1ccc(S(=O)(=O)N(C)C)cc1NC(=O)COC(=O)COc1ccc2c(c1)CCC2 -2.74%
Cc1cc(Nc2ccccc2)nc2cc(O)ccc12 60.3%
Cc1cc(N2CCC(C)CC2)nc2cccc(O)c12 11.4%
Cc1cc(Nc2ccccc2O)c2ccccc2n1 8.86%
Cc1cccc(Nc2nc3ccccc3s2)c1C 6.62%
CCOc1ccc(NC(=O)CSc2nc3cccnc3n2CCOC)cc1 8.6%
O=C(NC(=S)N1CCN(C/C=C/c2ccccc2)CC1)c1cccnc1 -1.23%
Cc1cc(C)n(-c2nc(NCCO)c3c4c(sc3n2)CCCC4)n1 1.98%
Cc1cc(C)n(-c2nc(NCCCN(C)C)c3c4c(sc3n2)CCCC4)n1 -3.42%
Cn1cc(C(=O)NCc2cccnc2)c(=O)c2cc(S(=O)(=O)N3CCCCCC3)ccc21 1.24%
CS(=O)(=O)N(Cc1ccc(C(=O)NCCSCc2ccco2)cc1)c1ccccc1 -4.62%
Cc1cccc(N2CCN(C(=O)c3ccnn3C)CC2)c1C 0.84%
CC(C)(C)NCC(O)CON=C1c2ccccc2-c2ccccc21 (stereo not given) -0.28%
COCCNCC(O)CON=C1c2ccccc2-c2ccccc21 (stereo not given) -2.34%
Cc1n[nH]c(=S)n1-c1cccc(Cl)c1 -6.91%
